Screening results as filed in PubChem BioAssay.
Most compounds without a hit are left out; they make up all but 5.7% or so of the library.
AHR act: human AHR activation | activation, % at 5 µM | AID 2796 | 320,000 compounds, 2.5% hits | AHR-responsive luciferase reporter cells, luminescence | P35869; in the data active means activation above about 47%;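 further: 0% = vehicle wells and 100% = reference agonist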
Target sequence (P35869 whole entry, looked up): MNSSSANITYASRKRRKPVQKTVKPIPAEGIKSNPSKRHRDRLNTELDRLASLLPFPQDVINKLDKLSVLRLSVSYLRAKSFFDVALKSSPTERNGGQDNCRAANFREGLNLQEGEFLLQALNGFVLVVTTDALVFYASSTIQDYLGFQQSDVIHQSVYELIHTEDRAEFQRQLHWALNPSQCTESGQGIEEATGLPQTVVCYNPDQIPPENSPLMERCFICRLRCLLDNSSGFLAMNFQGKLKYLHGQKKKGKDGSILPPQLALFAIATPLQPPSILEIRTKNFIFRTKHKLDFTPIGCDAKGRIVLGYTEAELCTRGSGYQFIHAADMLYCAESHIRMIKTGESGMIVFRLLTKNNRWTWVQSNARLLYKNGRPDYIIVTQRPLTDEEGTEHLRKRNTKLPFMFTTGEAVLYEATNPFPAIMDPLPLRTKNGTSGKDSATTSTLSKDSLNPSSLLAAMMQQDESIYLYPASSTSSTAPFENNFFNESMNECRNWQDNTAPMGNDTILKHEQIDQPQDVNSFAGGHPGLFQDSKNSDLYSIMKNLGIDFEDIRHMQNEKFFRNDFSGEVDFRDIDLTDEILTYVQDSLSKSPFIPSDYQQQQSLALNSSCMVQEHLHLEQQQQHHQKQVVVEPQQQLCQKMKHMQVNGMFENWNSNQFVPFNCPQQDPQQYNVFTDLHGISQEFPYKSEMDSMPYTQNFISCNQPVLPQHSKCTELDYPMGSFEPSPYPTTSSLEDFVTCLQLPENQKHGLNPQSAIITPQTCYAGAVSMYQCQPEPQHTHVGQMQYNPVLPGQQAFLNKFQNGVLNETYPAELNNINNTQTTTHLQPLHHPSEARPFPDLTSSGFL
hcDAF-12 act: activates DAF-12 receptor from parasite H. contortus; HEK293 hcDAF-12 lit1-tk-luc reporter, luminescence; 0% DMSO, 100% Δ7-dafachronic acid; activation, % at 6.8 µM; 370,000 compounds, 1.4% hits; AID 652067;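 active means activation above the mean of all tested compounds plus 3 SD, cut at about 5.5% in these data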;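 further: 100% = response to 3 µM Δ7-dafachronic acid high control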
DAX1 inh-1: inhibitors of DAX1 repression of SF-1 activated StAR promoter; HEK293T StAR-luciferase reporter, SF-1/DAX-1 repression relief; inhibition, % at 6.8 µM; 370,000 compounds, 1.1% hits;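 active means inhibition above the mean over all tested compounds plus 3 SD, cut at about 3.6% in these data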;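 further: 0% = DAX-1 cells with DMSO and 100% = cells lacking DAX-1 with DMSO; higher inhibition means more luminescence from relief of DAX-1 repression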
ssDAF12 agonist: activators of S. stercoralis DAF-12 nuclear receptor; HEK293 ssDAF-12/GRIP1 lit1-tk-luc reporter, luminescence; % of 3 µM dafachronic acid response; activation, % at 6.8 µM; 370,000 compounds, 1% hits;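 active means activation above the mean over all tested compounds plus 3 SD, cut at about 0.9% in these data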;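 further: 0% = DMSO-only wells and 100% = 3 µM delta7-dafachronic acid wells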
hgDAF12 agonist: activates the H. glycines DAF-12 receptor ligand-binding domain | activation, % at 6.8 µM | 370,000 compounds, 1.8% hits | HEK293 GAL4-hgDAF12 UAS-luciferase reporter, agonist luminescence; normalized to butyrate control;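 active means activation above a cutoff set at the mean of all screened compounds plus 3 SD, cut at about 10% in these data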;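 further: 0% = DMSO wells and 100% = sodium butyrate wells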
DAX1 inh-2: inhibitors of human orphan nuclear receptor DAX1 (NR0B1). P51843. HEK293 Gal4-DAX1 luciferase reporter, luminescence. inhibition, % at 6.75 µM. 340,000 compounds, 0.99% hits;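 active means inhibition above the mean over all tested compounds plus 3 SD, cut at about 4.2% in these data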;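 further: 0% = DAX1-transfected cells with DMSO and 100% = empty-vector control cells with DMSO; inhibition shows as a rise in luminescence from relieved DAX1 repression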
Numbers without * were called inactive; . = not tested or not shown.

SMILES	AHR act	hcDAF-12 act	DAX1 inh-1	ssDAF12 agonist	hgDAF12 agonist	DAX1 inh-2
CCOC1=C2[C@@H](CN(S(=O)(=O)c3ccc(C)cc3)[C@H]2c2cccc3ccccc23)[C@H]2C(=O)N(C3CCCCC3)C(=O)[C@H]2C1	.	-1	3	-1	0	.
COc1ccccc1/C=C/C(=O)Nc1ccc(S(=O)(=O)Nc2cc(C)on2)cc1	5	-1	3	-1	0	0
COc1ccc(/C=N/NC(=O)c2sc(C)nc2C)cc1	56*	-1	0	-2	3	1
Cc1cccc(C(=O)NCC(=O)NNC(=O)c2ccccc2O)c1	13	6.1*	0	0	0	4
O=C(NCCCn1ccnc1)Nc1ccc2c(c1)OCO2	50*	-1	0	-1	3	0
Cc1nc(NCCCN2CCOCC2)c2cnn(-c3ccccc3)c2n1	.	4	2	0	12*	1
CC(=O)Nc1ccc(-c2csc(Nc3ccc(Cl)cn3)n2)cc1	-3	-3	-2	-2	-3	-3
Cc1c(C(=O)Nc2ccc(-c3nnc4n3CCCCC4)cc2)oc2ccc(Br)cc12	-5	-2	0	-1	-3	-1
O=C1C=CC(=O)N1	-1	0	2	-1	-2	0
CCCCc1cc(=O)oc2cc(OCC(=O)Nc3ccccn3)ccc12	3	5	4.3*	0	8	2
COc1ccc(-c2cc(C(F)(F)F)nc(SCC(=O)NCCCN3CCOCC3)n2)cc1	-2	-1	0	-1	-2	1
O=C(Oc1cccnc1)c1ccc([N+](=O)[O-])cc1	1	-3	0	-2	1	-1
COc1ccc(NC(=S)c2ccc(N(C)C)cc2)cc1	-4	4	3.8*	0	9	2
COc1cc(NC(=O)Cn2c(=O)n(-c3cccc(C)c3)c(=O)c3c(C)c(C)sc32)cc(OC)c1	5	1	0	0	0	1
O=C1NC2=C(CCc3ccccc32)C(c2ccc(Br)cc2)N1 (stereo not drawn)	61*	2	0	0	-2	-1
CC(=O)Nc1ccc(NC(=O)C(C)OC(=O)c2ccc3ccccc3n2)cc1 (stereo not drawn)	15	-1	0	0	1	0
CN(C)CCCNC(=O)CC1C[C@H](C(=O)N2CCOCC2)[C@@]2(CCC3CCCC3)c3[nH]c4ccccc4c3CCN2C1=O (stereo partly drawn)	0	0	3.7*	0	2	4.3*
Nn1c(SCC(=O)NC2CCCC2)nnc1C(F)(F)F	.	-1	-1	0	-1	5.3*
Cc1ccc(NC(=O)c2noc3c2CCCCC3)cc1C	-10	4	4.0*	0	9	4
COC(=O)[C@H](CC(C)C)N1Cc2nnn(Cc3ccc(C)cc3)c2-c2cc(F)ccc2S1(=O)=O	.	-1	0	-1	-2	.
OCC(O)CNC(=S)NC1CCCCC1 (stereo not drawn)	0	-1	0	-1	0	4.9*
O=C(O)Cc1ccc(NC(=O)Nc2ccc3c(c2)OCO3)cc1	.	0	3	-1	3	1
COc1ccccc1OCC(=O)Nc1ccc2c(c1)OCO2	7	-1	1	-1	2	-1
COc1ccc(/C=N/NC(=O)c2ccoc2C)cc1CN1CCN(c2ccc(F)cc2)CC1	73*	-1	0	-1	6	1
C=CCNC1=C(Cl)C(=O)c2ccccc2C1=O	52*	4	-2	-1	-6	-1
SMILES	AHR act	hcDAF-12 act	DAX1 inh-1	ssDAF12 agonist	hgDAF12 agonist	DAX1 inh-2
CC(C)CCOC(=O)C1C(c2ccccc2)C(C(=O)O)C1c1ccccc1 (stereo not drawn)	4	-1	1	-1	-2	0
S=C(NN=C1C2CC3CC(C2)CC1C3)Nc1ccccc1	22	6.1*	2	1.2*	4	0
CCC1CCCCN1C(=O)COC(=O)c1cc2ccccc2cc1O (stereo not drawn)	0	0	0	-1	1	0
CCOC(=O)CC/C(=N\NC(N)=O)c1ccc(OC)c(Cl)c1	0	-2	0	-1	1	0
Cc1cc(NC(=O)CSc2nc3ccccc3[nH]2)no1	1	-1	0	-1	0	0
COc1ccc(N(CC(=O)Nc2ccc3c(c2)OCO3)S(=O)(=O)c2c(C)nn(C)c2C)cc1	59*	-1	0	-1	-1	2
Cc1nn(C)c(C)c1S(=O)(=O)NC1CCCC1	1	-1	-1	-1	1	1
COc1cccc(NC(=O)c2cccc(Cl)c2)c1	-4	4	2	0	12*	1
COc1ccc(C(CNC(=O)CSc2ccccc2F)N2CCOCC2)cc1 (stereo not drawn)	4	-1	0	1.1*	-1	0
COc1ccc(C(=O)Oc2ccc(C)cc2)cc1S(=O)(=O)N1CCOCC1	.	-1	0	-2	0	2
O=C(NNS(=O)(=O)c1ccc(Br)cc1)c1ccccc1-n1cccc1	4	0	0	0	-1	3
O=C(COC(=O)C1CCC1)c1c[nH]c2ccccc12	13	4	1	0	0	1
COc1ccc(/C(C)=N/Nc2nc3ccccc3nc2C)cc1	11	5.8*	0	1.1*	3	4
COc1ccccc1CNCC(=O)N1CC(=O)Nc2ccccc21	60*	-1	0	-2	-2	3
O=S1(=O)c2ccc(N3CCSCC3)cc2Oc2ccccc2CN1Cc1cn(Cc2ccc(F)cc2)nn1	.	-1	-1	-1	-3	.
COc1ccc(N/C(C)=C/C(=O)c2ccccc2)cc1	3	1	1	0	-1	0
COc1ccc(CNC(=S)NC(C)CCc2ccccc2)cc1 (stereo not drawn)	2	0	0	-1	1	1
CCOc1ccccc1NC(=O)CSc1c(C)n[nH]c1C	5	-1	0	-1	1	1
Cc1cc(NC(=O)COC(=O)c2ccccc2Cl)no1	0	-2	-1	-1	-1	0
CCN(CC)C(=O)c1[nH]cnc1C(=O)Nc1cccc(C)c1	54*	0	0	-1	-1	0
O=C(Nc1ccccn1)Nc1ccccc1Cl	28	3	1	0	5	1
CSc1nncn1/N=C/c1ccc2c(c1)OCO2	51*	0	0	-1	-2	3
Cn1c(=O)c2c(nc(SCCN3CCOCC3)n2Cc2ccccc2Cl)n(C)c1=O	1	-2	-1	-2	-4	-1
